Results on 40 compounds are retold here after PubChem BioAssay (EPA / NIEHS).

Where “and” joins values, the source holds several entries; their conditions need not be identical. Identical values can stand only once. Calls of active or inactive are those of the source. How the source made its calls: active means hit-call score of the fitted dose curve at least 0.9, where 1 is the maximum; inactive means score below 0.9.

A word on the AC50: it is the concentration at which the activity in the assay is half-maximal.

Read-out in this test: Transforming Growth Factor (TGFA), TGFA (gene 7039)
Put plainly: LTEA_HepaRG_TGFA: Life Technologies and Expression Analysis (LTEA) Assay for Transforming Growth Factor (TGFA) using HepaRG (AID 2283532). The note with it: mRNA level, 48 h; actives raise or lower the signal. On the procedure: LTEA_HepaRG is a cell based, multiplexed-readout assay that uses HepaRG, a human liver cell line, with measurements taken at 48 hours after chemical dosing on a 96-well plate.LTEA_HepaRG_TGFA is one of 102 assay component(s) measured in the LTEA HepaRG cell culture assay. It is a marker of Cell proliferation, survival, death.Data from the assay component LTEA_HepaRG_TGFA was analyzed into 1 endpoint. This assay endpoint, LTEA_HepaRG_TGFA, was analyzed with bidirectional fitting relative to DMSO as the negative control and baseline of activity. Using a type of inducible reporter, measures of mRNA induction for gain or loss-of-signal activity can be used to understand regulation of transcription factor activity. To generalize the intended target to other relatable targets, this assay endpoint is annotated to the growth factor intended target family, where the subfamily is EGF-like domain.
A total of 1060 chemcials from the ToxCast library were tested in eight-point concentration-response experiments. Cell culture and cytotoxicity assays were conducted at Thermo Fisher Scientific's Custom Services facility (Madison, WI). A single lot of human HepaRG cells (Thermo Fisher Scientific, Frederick, MD) was used for the cell culture experiments. 96-well format collagen type I coated plates of human HepaRG cells were prepared using established methods. Briefly, cryopreserved HepaRG cells were thawed, plated at a density of approximately 100,000 cells/well in HepaRG Thaw, Plate, and General Purpose media (HPRG770, Thermo Fisher Scientific), and incubated for 48 hours. 0.5% DMSO was selected as vehicle control to balance the requisite need of DMSO in HepaRG cultures to maintain differentiation (for example, baseline metabolism, proportions of hepatocytes vs. cholangiocytes), while enabling further hepatic receptor pathway activation (for example, PXR and CAR) in response to chemical exposure. 48 hours after plating, the culture medium was replaced with HepaRG Serum-Free Incudtion Media. Cells were exposed to each test chemical in duplicate and maintained in CO2 incubators for another 48 hours. Chemical plates were thawed to room temperature and 200x concentrations of treatment groups were prepared. 8-point conentration-reponse curves were made with the highest exposure at 100 uM, followed by half-log dilutions, all in 0.5% DMSO. Each test plate contained variouse controls, induction positive controls (1mM phenobarbital), cytotoxicity positive controls ([…] aflatoxin B1), vehicle controls (0.5% DMSO), and total lysis controls (0.5% DMSO). Cell morphology images were taken using an Essen IncuCyte FLR automated microscope, with six 96-well plates imaged in about 24 minutes. Images were captured and exported and JPEG files. Spent culture media was transfered to black-well plates for the LDH assay, and remaining media was sorted at -80 C for later use. Cells were treated with RLT buffer and frozen until shipped for gene expression analysis. Total RNA was isolated from the cell suspension in 75 uL of Buffer RLT (Qiagen, Germantown, MD 20874) by Quintiles/Expression Analysis (Durham, NC) using a custom isolation procedure. Total RNA from each plate well was transferred to a preamplification plate. Fluidigm's 96.96 Dynamic ArrayTM (Fluidigm, Amsterdam, the Netherlands) technology was used for gene expression analyses by quantitative reverse transcription polymerase chain reaction (qRT-PCR, performed by Quintiles/Expression Analysis, Durham, NC)89. Standard TaqManTM Assays (Applied Biosystems/ThermoFisher Scientific, Foster City, CA) were used to assess the expression of 93 genes selected based on their selectivity and sensitivity to important hepatic receptors known to be modulated by environmental chemicals; importance in human hepatocyte functionality; and hepatotoxicity. […]
For `CCCOC(=O)NCCCN(C)C`, the outcome was inactive.

For the compound `O=C(O)c1ccccc1`, the call was inactive. Take `OB(O)O`: the compound was classed as inactive.

Regarding `C[C@]12C[C@H](O)[C@H]3[C@@H](CCC4=CC(=O)CC[C@@]43C)[C@@H]1CC[C@@H]2C(=O)CO`, the call was inactive. For `C#CCOC(=O)[C@@H](C)Oc1ccc(Oc2ncc(Cl)cc2F)cc1`, the compound was called inactive.

As to `CCCCCCC(C)OC(=O)COc1nc(F)c(Cl)c(N)c1Cl` (stereo not given), the compound was called inactive. For the compound `c1ccc(Nc2ccccc2)cc1`, the compound was called inactive. The same measure, in the same setting: then `CCNc1nc(N)nc(Cl)n1`, with “inactive”. Consider `C=CCOC(Cn1ccnc1)c1ccc(Cl)cc1Cl` (stereo not given), for which the AC50 was 50 µM (active). In the case of `N#CSCSc1nc2ccccc2s1`, the call was inactive. Still for that read-out and setting: as for `COCCO`, the entry is “inactive”. Regarding `CCOC(=O)C(C)Oc1ccc(Oc2nc3ccc(Cl)cc3o2)cc1` (stereo not given), the outcome was inactive.

`CCCCOC(=O)[C@@H](C)Oc1ccc(Oc2ccc(C(F)(F)F)cn2)cc1`: the compound was classed as inactive. On the same count and under the same terms, as for `CCN(CC)C(=O)c1cccc(C)c1`, the entry is “inactive”; as for `CC(=O)S[C@@H]1CC2=CC(=O)CC[C@]2(C)[C@H]2CC[C@@]3(C)[C@@H](CC[C@@]34CCC(=O)O4)[C@H]12`, “inactive”. On the same count and under the same terms, then `N[C@@H](Cc1cc(I)c(Oc2ccc(O)c(I)c2)c(I)c1)C(=O)O`, with “inactive”. As for `S=C(S)NCCNC(=S)S.[Mn+2].[S-]C([S-])=NCCN=C([S-])[S-].[Zn+2]`, the half-maximal activity concentration (AC50) is 4.16 µM (active) and 3.27 µM (active) and 4.59 µM (active). With `COc1c(Cl)ccc(Cl)c1C(=O)O`, the outcome was inactive. For the compound `CCCCOCCOCCOCc1cc2c(cc1CCC)OCO2`, the outcome was inactive.

On to `CCSC(=O)N(CC(C)C)CC(C)C`, for which the compound was classed as inactive. Take `Cc1nn(C)c(Oc2ccccc2)c1C=NOCc1ccc(C(=O)OC(C)(C)C)cc1`: the AC50 was 12.2 µM (active).

With `C#C[C@]1(O)CC[C@H]2[C@@H]3CCC4=CC(=O)CC[C@@H]4[C@H]3CC[C@@]21CC`, the result was inactive. Same read-out and setting: then `CC(C)(c1ccc(O)cc1)c1ccc(O)cc1`, with “inactive”. For the compound `Oc1ccc(C(c2ccc(O)cc2)C(Cl)(Cl)Cl)cc1`, the AC50 was 80.7 µM (active). Turning to `CCN(Cc1c(F)cccc1Cl)c1c([N+](=O)[O-])cc(C(F)(F)F)cc1[N+](=O)[O-]`, the call was inactive.

Turning to `CC(C)(C)[C@@H](O)[C@@H](Cc1ccc(Cl)cc1)n1cncn1`, the compound was called inactive.

As for `COC(=O)CSc1cc(N=c2sc(=O)n3n2CCCC3)c(F)cc1Cl`, the result was inactive.

As for `CCCCCOC(=O)COc1cc(N2C(=O)C3=C(CCCC3)C2=O)c(F)cc1Cl`, the result was inactive. For the compound `CCOC(=O)C(C)Oc1ccc(Oc2cnc3cc(Cl)ccc3n2)cc1` (stereo not given), the result was inactive. The same measure, in the same setting: as for `CCCCC(CC)COC(=O)c1ccccc1C(=O)O` (stereo not given), the entry is “inactive”; as for `CCCCC(CC)CN1C(=O)C2C3C=CC(C3)C2C1=O` (stereo not given), “inactive”.

As to `CCCCOC(=O)C(C)Oc1ccc(Oc2ccc(C(F)(F)F)cn2)cc1` (stereo not given), the result was inactive. As to `O=C(O)C1(C(=O)Nc2ccc(Cl)cc2Cl)CC1`, the compound was classed as inactive. Regarding `O=C(c1ccc(O)cc1O)c1ccc(O)cc1O`, the result was inactive. As for `CC(C)CCCCCCc1ccc(O)cc1`, the compound was called inactive. `CCCN(CCC)C(=O)SCC`: the compound was called inactive. As to `O=C(c1ccccc1)C1CCCCC1`, the call was inactive. On the same count and under the same terms, as for `CCC(C)OC(=O)N1CCCCC1CCO` (stereo not given), the entry is “inactive”; as for `CSC(=O)c1cccc2nnsc12`, “inactive”. Take `C[C@]12CC[C@@H]3c4ccc(O)cc4C[C@@H](CCCCCCCCCS(=O)CCCC(F)(F)C(F)(F)F)[C@H]3[C@@H]1CC[C@@H]2O` (stereo not given in full): the AC50 was 0.0998 µM (active).
